Reference: ChEMBL document CHEMBL4513216, “Probing the Open Global Health Chemical Diversity Library for Multistage-Active Starting Points for Next-Generation Antimalarials” (ACS Infect Dis, 2020)
Screen size: about 69,000 compounds; about 8,600 (12%) showed an effect of 50% or more. This is one part of a sample in which strong results are shown more often than they occur.

system: Plasmodium berghei; experiment: Screen against P. berghei liver stage (PbLuc), transformed with Luciferase, at 10uM; type: functional, HepG2; conditions: tested at 10 uM

Row | SMILES | INHIBITION [%]
1 | COCCN1CCC(C(=O)N(C)CCOc2ccc(C)cc2Cl)C1 (centres undefined) | 59.3
2 | c1ccc(-c2nn3c(CN4CCOCC4)nnc3s2)nc1 | 25.9
3 | CN1CCO[C@@H]2CN(S(=O)(=O)c3ccccc3)C[C@@H]2C1 | 25.6
4 | CC(C)(C)c1nnc(CN2CCOC(Cn3cncn3)C2)o1 (centres undefined) | 40.3
5 | CC(=O)N1CCC(Nc2ccc(Br)cc2C#N)C1 (centres undefined) | 7.39
6 | CC1N(CC2CC2)C(=O)COC12CCN(C(=O)c1ccno1)CC2 (centres undefined) | 11.3
7 | NC(=O)c1cccc(CCNCc2cnc(C3CCC3)s2)c1 | 82.5
8 | Cc1nn(C)cc1CN(C)C(=O)c1cccnc1 | -13.6
9 | Cc1cc2c(cc1NC(N)=O)OCO2 | 43.2
10 | Cc1nnc(CCNC(=O)Nc2ccc(S(C)(=O)=O)cc2)[nH]1 | -30
11 | CC(C)(C)n1ncc2c1NC(=O)CC2c1cccc(O)c1 (centres undefined) | -5.22
12 | CCn1cc(CN2CCCC3(CCC(=O)N(CCC(C)C)C3)C2)cn1 (centres undefined) | 65.2
13 | O=C(NC1(c2nnn(CCO)n2)CCCC1)c1ccccc1 | -16.2
14 | COC(=O)c1ccn(CC(=O)Nc2nn(CC3CC3)c3ccccc23)n1 | 32.3
15 | O=C(N1CCOCC1)N1C2CCC(O)(CC2)C1CN1CCOCC1 (centres undefined) | 44.2
16 | OCCn1nccc1C1CCN(Cc2nc(C3CC3)no2)CC1 | 33.7
17 | Cc1[nH]ncc1CCCNC(=O)Nc1ccccc1 | 24.6
18 | Cc1ccc(-c2nc(CNCC3CN(C)CCO3)co2)c(C)c1 (centres undefined) | 7.12
19 | COc1cccc(OCCCc2cc(C#N)ccn2)c1 | 55.6
20 | CCC(CO)N(C/C(C)=C/c1ccco1)Cc1ccccn1 (centres undefined) | 8.64
21 | CN1CCN(C2CCN(c3cnc4ccccc4n3)CC2)C1=O | 76.5
22 | CC(=O)N1CCC(CCc2ccnc(Nc3ccccn3)c2)CC1 | 40.65

Row | SMILES | INHIBITION [%]
23 | Cn1cc(C2COC3(CCN(C(=O)c4ccc(F)cc4)CC3)C2)cn1 (centres undefined) | 18.2
24 | COCCNC(=O)CN1CC=C(n2c(C)nc(=O)c3ccccc32)CC1 | 6.33
25 | Cc1ccsc1C(O)CNC(=O)Cc1ccc(S(=O)(=O)C(C)C)cc1 (centres undefined) | 25.3
26 | COc1cc(C(C)=O)ccc1OCC(=O)N(Cc1ccsc1)C1CC1 | -16
27 | COc1cc(C)c(S(=O)(=O)CC(=O)N(C)C2CC2)cc1OC | 50.4
28 | Cc1ccc(-n2ncc3c2CCCC3N)cc1C (centres undefined) | 33.7
29 | Cc1ncc2c(n1)CCCC2NC(=O)c1cnn(Cc2ccccc2)c1 (centres undefined) | 26.4
30 | Cc1ccc(N2CCC(C(O)Cc3ccccc3)CC2)nn1 (centres undefined) | -2.97
31 | COc1cccc(CN(Cc2ccco2)Cc2[nH]cnc2C)c1 | 87.7
32 | O=S(=O)(CCNCCn1cccn1)c1ccccc1 | 19.8
33 | O=C(NCC(=O)N1CC2(CCCC2)c2c(F)cccc21)C1CC1 | 40.5
34 | Cc1nc2sc(C(=O)N3CCNC(=O)C3)c(C)c2c(=O)[nH]1 | -4.35
35 | Cc1nc2c(N(C)Cc3ccnn3C)nc(N)nc2n1C | 32.3
36 | CC1CCC(NC(=O)CNC2(c3ccc(F)cc3)CCOCC2)CC1 (centres undefined) | 12.8
37 | O=C(N[C@@H]1CN[C@@H]2CCCO[C@@H]21)c1cscn1 | 11.4
38 | CC(C)n1cnnc1C1CCCN(S(=O)(=O)c2c[nH]cn2)C1 (centres undefined) | 36.3
39 | CCOc1ccnc(N2CCN(C(=O)c3cccc(C#N)c3)CC2)n1 | -13.7
40 | Cc1noc(C)c1CN(C)CCC(=O)N1CCc2sccc2C1 | 0.932
41 | N#CCSCC(=O)NCC1CCCCC1 | 18.6
42 | Cc1nnc2n1CCN(C(=O)c1cn(-c3ccccc3)nn1)C2 | -53.6
43 | NC(=O)c1c(-c2ccc(Cl)cc2Cl)csc1NC(=O)CCC(=O)O | 44.9
44 | CN(Cc1ccco1)Cc1ccccc1CNC(=O)c1ccncc1 | -4.86

Row | SMILES | INHIBITION [%]
45 | CC(C)N1CCOCC2(CCN(c3cnccn3)CC2)C1 | 35.8
46 | NC(=O)C1Cn2ccnc2C2(CCN(C(=O)NC3CCCC3)CC2)O1 (centres undefined) | 0.453
47 | O=C1COc2cc(S(=O)(=O)NCCC3=CCCCC3)c(Cl)cc2N1 | 48.4
48 | O=C(NCC1CC1)[C@@H]1CC[C@@H]2[C@@H](CCN2Cc2ccco2)O1 | -35
49 | O=C1CC(c2cccs2)c2cnn(C3CCCC3)c2N1 (centres undefined) | 14.4
50 | CCC(CC)C(=O)N(C)CC(=O)Nc1ccc(Br)cn1 | 21.5
51 | OC1CCN(CCCn2ccnc2-c2c[nH]cn2)CC1 | -0.273
52 | Cc1noc(CNc2ccccc2N2CCCCC2)n1 | 4.1
53 | Cc1nc(CN2CCc3cc(C(=O)O)c(N(C)C)nc3CC2)cs1 | 19.4
54 | CC(C)CN1CCc2[nH]nc(C(=O)N3CCCC3)c2C1 | 45.7
55 | CCCc1nc(C(=O)NCCN2CCC(c3ccccc3C)C2)cs1 (centres undefined) | 85.1
56 | O=C1NC(c2cnc(C3CCC3)s2)Nc2ccccc21 (centres undefined) | -90.1
57 | N[C@@H]1c2ccccc2C2(CCN(C(=O)c3ccc(=O)[nH]c3)CC2)[C@H]1O | 4.795
58 | CCn1cnc(NC(=O)N2CCC(c3ccc(Cl)cc3)C2)n1 (centres undefined) | 58.2
59 | CCC(C(=O)Nc1ccc(-c2nc(C)n[nH]2)cc1)N1CCCC1=O (centres undefined) | 59.1
60 | CC(C)CCN1Cc2c(C(=O)O)ncn2-c2ccccc2S1(=O)=O | 31.8
61 | Clc1cccc(-c2noc(CCN3CCN(c4ccncc4)CC3)n2)c1 | 61.8
62 | c1cnc(N2CCOCC3(CCCN(CC4CCOCC4)C3)C2)nc1 (centres undefined) | -4.88
63 | CCOC(=O)N1CC2(CCNCC2)c2cc(Cl)ccc21 | 21.1
64 | CCc1nc(CN(C(C)=O)C2CCN(Cc3csc(C)n3)C2)no1 (centres undefined) | -13.5
